Experimental data taken from ChEMBL document CHEMBL3988442, “University of Dundee, Small-Polar-MMV Screening Library” (2021).
For some of these results: Measured potencies and affinities stand elsewhere.

Tests used:
Set-up in all cases: scale not given: direction of the effect not stated beside the values
[1] = molecular target: Protein translocase subunit SecA (Escherichia coli (strain K12)) (UniProt P10408); test: Assay to Identify E. coli SecA ATPase Inhibitors; format: functional; details: 30 µM
[2] = molecular target: T1, Ubiquitin-activating enzyme e1, putative (Leishmania donovani (strain BPK282A1)) (UniProt E9BSI1); test: Leishmania donovani Ubiquitin Activating Enzyme (LdE1); format: functional; details: 30 µM
T1 sequence (whole entry): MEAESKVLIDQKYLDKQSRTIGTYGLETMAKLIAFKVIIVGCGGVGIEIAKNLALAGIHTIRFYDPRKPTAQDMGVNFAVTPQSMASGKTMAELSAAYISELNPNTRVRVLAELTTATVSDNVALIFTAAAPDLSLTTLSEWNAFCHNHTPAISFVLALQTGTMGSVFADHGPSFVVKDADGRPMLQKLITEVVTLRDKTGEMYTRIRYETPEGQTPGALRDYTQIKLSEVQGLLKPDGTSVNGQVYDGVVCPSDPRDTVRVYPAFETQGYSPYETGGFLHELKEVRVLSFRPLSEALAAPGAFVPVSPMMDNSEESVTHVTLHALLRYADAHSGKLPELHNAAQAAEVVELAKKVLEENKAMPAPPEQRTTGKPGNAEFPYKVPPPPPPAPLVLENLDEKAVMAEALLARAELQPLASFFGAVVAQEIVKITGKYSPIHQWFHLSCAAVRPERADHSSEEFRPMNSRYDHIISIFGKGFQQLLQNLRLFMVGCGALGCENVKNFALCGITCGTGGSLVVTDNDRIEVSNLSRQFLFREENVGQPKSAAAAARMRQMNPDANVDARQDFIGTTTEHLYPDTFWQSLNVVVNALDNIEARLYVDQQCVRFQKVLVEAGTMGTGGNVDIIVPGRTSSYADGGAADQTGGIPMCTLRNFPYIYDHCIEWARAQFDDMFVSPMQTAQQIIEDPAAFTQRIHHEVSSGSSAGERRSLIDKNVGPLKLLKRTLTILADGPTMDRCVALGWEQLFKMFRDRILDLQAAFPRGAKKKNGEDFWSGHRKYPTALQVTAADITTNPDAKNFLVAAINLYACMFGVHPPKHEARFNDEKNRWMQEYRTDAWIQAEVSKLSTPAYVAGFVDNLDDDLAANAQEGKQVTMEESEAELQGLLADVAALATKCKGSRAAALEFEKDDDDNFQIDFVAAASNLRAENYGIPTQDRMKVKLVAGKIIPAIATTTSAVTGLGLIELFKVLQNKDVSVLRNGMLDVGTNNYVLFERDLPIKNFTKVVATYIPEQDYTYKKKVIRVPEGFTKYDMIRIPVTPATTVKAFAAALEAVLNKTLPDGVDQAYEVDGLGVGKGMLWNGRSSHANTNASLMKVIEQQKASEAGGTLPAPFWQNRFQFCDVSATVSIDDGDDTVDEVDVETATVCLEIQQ

[3] = molecular target: AMP-activated protein kinase, AMPK (Homo sapiens) (UniProt P54646+O43741+P54619+Q9UGJ0+Q9Y478+Q13131+Q9UGI9); test: AMP-dependent Kinase enzyme assay. An in vitro enzyme assay that detects ADP turnover that is directly proportional to AMPK activity. This uses naive AMPK that is activated during the assay with MK-8722; format: functional; details: 30 µM
[4] = molecular target: Sialic acid-binding Ig-like lectin 9 (Homo sapiens) (UniProt Q9Y336); test: Hs-Siglec9 ALPHAscreen SOP 20170721; details: 10 µM
Trypanosoma cruzi = test: Trypanosoma cruzi phosphomannomutase and mannose-1-phosphate guanylyltransferase assay; format: functional; details: 10 µM
[5] = molecular target: T2, Arginase-2, mitochondrial (Homo sapiens) (UniProt P78540); test: in vitro enzyme assay to detect the production of urea directly proportional to the activity of Arginase II; format: functional; details: 33.3 µM; also: in the data most compounds retested in dose-response had high values
T2 sequence (whole entry): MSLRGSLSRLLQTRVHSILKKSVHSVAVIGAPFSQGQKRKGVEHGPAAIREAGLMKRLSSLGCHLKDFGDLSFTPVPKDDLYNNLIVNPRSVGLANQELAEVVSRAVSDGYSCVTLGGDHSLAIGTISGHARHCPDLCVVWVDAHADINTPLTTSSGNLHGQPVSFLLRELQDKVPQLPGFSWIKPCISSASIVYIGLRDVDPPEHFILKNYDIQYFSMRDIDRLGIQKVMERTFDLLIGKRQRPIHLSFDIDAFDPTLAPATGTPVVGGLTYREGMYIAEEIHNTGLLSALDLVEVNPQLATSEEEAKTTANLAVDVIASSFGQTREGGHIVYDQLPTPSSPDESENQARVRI

[6] = molecular target: T3, Proteasome subunit beta (Trypanosoma cruzi) (UniProt O96673); test: Trypanosoma cruzi proteasome chymotrypsin-like activity (TcProtChymo) assay.; also: in the data most compounds retested in dose-response had high values; format: functional; details: 9.37 µM
T3 sequence (whole entry): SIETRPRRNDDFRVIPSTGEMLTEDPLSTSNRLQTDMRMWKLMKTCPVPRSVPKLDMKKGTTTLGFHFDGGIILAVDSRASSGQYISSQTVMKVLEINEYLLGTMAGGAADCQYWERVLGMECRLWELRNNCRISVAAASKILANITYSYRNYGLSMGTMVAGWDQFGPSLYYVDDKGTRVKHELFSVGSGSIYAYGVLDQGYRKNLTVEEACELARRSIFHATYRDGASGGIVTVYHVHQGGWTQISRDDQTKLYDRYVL

Homo sapiens = species on record: Homo sapiens; test: To identify inhibition of the IFN signalling (Jak-Stat) pathway via expression of an eGFP reporter gene under the control of an IFN-stimulated response element (ISRE) containing MxA promoter.; format: functional; details: 30 µM
[7] = molecular target: T4, Tyrosyl-tRNA synthetase, putative (Trypanosoma cruzi (strain CL Brener)) (UniProt Q4DSP6); test: Trypanosoma cruzi tyrosyl tRNA synthetase (TcYRS) _High Tyrosine SOP; format: functional; details: 30 µM; also: in the data most compounds retested in dose-response had high values
T4 sequence (whole entry): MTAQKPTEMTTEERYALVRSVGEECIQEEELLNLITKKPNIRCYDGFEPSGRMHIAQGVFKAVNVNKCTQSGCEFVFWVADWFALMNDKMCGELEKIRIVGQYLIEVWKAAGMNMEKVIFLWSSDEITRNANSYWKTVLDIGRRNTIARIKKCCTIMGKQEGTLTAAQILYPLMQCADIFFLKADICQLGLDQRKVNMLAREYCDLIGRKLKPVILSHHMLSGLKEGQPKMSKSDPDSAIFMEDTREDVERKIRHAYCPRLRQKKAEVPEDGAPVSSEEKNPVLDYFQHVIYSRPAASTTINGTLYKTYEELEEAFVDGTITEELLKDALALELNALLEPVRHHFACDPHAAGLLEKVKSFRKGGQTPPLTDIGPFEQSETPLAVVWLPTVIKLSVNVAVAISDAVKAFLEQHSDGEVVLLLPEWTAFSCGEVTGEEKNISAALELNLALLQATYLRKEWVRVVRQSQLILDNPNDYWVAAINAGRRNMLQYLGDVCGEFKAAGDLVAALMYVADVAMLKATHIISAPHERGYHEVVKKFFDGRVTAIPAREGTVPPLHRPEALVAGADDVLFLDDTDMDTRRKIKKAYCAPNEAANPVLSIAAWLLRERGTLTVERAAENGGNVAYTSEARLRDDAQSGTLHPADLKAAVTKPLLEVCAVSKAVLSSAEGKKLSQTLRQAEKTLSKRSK

[8] = molecular target: T4, Tyrosyl-tRNA synthetase, putative (Trypanosoma cruzi (strain CL Brener)); test: Trypanosoma cruzi tyrosyl tRNA synthetase (TcYRS) SOP; format: functional; details: 30 µM
[9] = molecular target: Chromo domain-containing protein 1 (Saccharomyces cerevisiae (strain ATCC 204508 / S288c) (Baker's yeast)) (UniProt P32657); test: ScCHD-1 Enzyme Inhibition Assay; format: functional; details: 30 µM; also: in the data most compounds retested in dose-response had high values
Sequence of Chromo domain-containing protein 1 (Saccharomyces cerevisiae (strain ATCC 204508 / S288c) (Baker's yeast)) (P32657 whole entry, the tested form may be a part): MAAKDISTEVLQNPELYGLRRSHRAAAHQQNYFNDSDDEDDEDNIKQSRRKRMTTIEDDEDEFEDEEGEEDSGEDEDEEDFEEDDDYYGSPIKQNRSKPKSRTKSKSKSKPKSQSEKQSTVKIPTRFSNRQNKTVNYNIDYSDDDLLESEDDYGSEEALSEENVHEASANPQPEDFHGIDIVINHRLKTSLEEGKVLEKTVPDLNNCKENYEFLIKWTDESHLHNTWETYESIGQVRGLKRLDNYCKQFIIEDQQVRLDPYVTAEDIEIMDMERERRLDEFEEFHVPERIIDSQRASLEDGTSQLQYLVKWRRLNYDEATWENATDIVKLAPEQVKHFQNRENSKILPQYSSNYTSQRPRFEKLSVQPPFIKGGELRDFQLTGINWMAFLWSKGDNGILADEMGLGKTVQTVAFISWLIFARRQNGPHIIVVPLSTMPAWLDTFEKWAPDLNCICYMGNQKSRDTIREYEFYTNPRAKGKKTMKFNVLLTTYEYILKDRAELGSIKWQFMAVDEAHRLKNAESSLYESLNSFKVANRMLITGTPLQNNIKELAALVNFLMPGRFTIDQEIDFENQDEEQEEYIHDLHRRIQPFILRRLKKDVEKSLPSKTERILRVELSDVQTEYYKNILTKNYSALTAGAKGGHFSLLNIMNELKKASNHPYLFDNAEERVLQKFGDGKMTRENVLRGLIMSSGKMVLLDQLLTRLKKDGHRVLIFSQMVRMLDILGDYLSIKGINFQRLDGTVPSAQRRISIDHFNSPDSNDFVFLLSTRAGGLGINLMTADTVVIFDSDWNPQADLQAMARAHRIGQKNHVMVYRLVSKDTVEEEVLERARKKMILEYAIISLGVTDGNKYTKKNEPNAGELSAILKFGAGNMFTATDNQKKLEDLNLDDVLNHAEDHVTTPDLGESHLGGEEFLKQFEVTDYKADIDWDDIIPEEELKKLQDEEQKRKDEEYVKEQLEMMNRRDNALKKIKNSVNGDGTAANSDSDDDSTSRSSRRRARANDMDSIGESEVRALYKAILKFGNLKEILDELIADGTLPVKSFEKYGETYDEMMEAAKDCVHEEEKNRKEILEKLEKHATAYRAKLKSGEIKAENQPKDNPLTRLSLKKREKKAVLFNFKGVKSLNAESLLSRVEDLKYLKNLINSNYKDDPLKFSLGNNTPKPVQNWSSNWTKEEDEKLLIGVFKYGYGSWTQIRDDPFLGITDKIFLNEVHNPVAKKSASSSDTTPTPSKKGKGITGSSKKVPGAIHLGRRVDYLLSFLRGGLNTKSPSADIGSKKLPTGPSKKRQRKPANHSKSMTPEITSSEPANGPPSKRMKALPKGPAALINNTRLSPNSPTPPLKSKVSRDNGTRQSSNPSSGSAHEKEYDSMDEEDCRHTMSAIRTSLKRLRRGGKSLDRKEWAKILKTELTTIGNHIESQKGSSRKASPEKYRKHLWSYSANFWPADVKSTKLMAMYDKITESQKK

Sequence of Sialic acid-binding Ig-like lectin 9 (Homo sapiens) (Q9Y336 whole entry): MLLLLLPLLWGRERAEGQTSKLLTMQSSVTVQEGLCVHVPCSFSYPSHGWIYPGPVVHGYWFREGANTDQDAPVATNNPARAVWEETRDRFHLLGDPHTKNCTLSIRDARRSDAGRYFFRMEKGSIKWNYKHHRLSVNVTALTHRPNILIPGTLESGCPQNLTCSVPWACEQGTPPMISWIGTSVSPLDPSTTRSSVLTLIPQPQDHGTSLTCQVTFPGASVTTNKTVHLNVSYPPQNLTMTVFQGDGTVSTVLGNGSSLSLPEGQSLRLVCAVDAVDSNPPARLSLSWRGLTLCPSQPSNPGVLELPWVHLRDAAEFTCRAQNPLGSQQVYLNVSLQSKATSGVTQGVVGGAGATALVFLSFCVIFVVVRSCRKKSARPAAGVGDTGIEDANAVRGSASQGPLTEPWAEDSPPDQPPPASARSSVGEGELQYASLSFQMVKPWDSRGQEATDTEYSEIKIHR
Sequence of Protein translocase subunit SecA (Escherichia coli (strain K12)) (P10408 whole entry): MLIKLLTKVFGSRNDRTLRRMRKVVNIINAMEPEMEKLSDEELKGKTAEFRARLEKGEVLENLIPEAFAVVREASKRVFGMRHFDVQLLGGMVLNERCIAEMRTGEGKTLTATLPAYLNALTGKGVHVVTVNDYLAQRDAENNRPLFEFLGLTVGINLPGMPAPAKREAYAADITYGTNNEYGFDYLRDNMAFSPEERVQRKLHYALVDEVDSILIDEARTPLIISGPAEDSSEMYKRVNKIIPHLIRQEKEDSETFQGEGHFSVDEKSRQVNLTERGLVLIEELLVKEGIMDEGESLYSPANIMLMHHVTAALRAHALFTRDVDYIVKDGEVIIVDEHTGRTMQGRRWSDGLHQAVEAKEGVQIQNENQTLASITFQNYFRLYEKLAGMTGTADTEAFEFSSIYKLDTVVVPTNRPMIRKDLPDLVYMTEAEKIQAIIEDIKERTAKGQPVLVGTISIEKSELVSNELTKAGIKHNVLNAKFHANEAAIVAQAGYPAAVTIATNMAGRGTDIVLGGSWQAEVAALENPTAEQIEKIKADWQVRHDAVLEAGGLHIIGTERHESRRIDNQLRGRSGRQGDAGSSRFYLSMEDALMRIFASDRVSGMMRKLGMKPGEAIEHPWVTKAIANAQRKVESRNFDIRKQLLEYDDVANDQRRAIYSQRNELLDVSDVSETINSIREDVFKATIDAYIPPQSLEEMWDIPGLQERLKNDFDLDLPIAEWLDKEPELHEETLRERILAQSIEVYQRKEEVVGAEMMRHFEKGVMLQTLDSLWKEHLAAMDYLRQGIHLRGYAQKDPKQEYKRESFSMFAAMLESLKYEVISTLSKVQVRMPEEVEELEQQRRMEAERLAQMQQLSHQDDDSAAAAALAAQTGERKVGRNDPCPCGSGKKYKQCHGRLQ

SMILES | Percent Effect [1] | Percent Effect [2] | Percent Effect [3] | Percent Effect [4] | Percent Effect (Trypanosoma cruzi) | Percent Effect [5] | Percent Effect [6] | Percent Effect (Homo sapiens) | Percent Effect [7] | Percent Effect [8] | Percent Effect [9]
Cc1nn(C)cc1CNC(=O)c1cn(CCC2CCCCN2)nn1 (stereo not drawn) | -3.59% | 2.67% | -4.65% | 9.99% | 9.64% | -1.04% | 20.9% | -18.7% | 6.01% | 16.1% | -3.7%
CN(C)C(=O)N1C[C@H](Oc2ccccn2)[C@H]2OCCC[C@H]21 | 0.276% | 0% | 4.78% | 2.55% | -2.27% | 0.645% | 3.65% | -2.96% | 3.17% | 3.85% | -3.5%
Cc1ccoc1C(=O)NCC(Cc1ccc(F)cc1)C(N)=O (stereo not drawn) | -1.94% | 18.2% | 4.14% | 0.338% | 3.62% | 4.42% | 15.3% | -1.29% | 7.62% | 23.5% | -14.3%
CNS(=O)(=O)c1cccc(CNc2ccc(C(F)(F)F)nn2)c1 | -5.02% | 8.11% | -4.31% | -0.144% | -3.87% | 30.9% | -1.62% | 19.2% | 4.43% | 6.17% | -1.87%
O=C(NCc1ccccc1CN1CCC(O)CC1)Nc1cccnc1 | -1.42% | -5.41% | -1.33% | 2.18% | 0.193% | 2.38% | 8.79% | -8.19% | 1.59% | -2.44% | -1.85%
CN(Cc1ccco1)Cc1ccccc1CNC(=O)c1ccc[nH]1 | 0.847% | -10.8% | -0.911% | 10% | 2.32% | 14.3% | 9.31% | 19.5% | 3.7% | 12.2% | -4.76%
Cc1ncccc1CNCC1CCN(CC(O)c2ccccc2)CC1 (stereo not drawn) | -5.43% | 13.9% | -5.86% | 1.69% | -0.308% | -1.07% | 15.3% | 3.05% | 6.25% | 17.7% | -29.1%
O=C(CCNC(=O)c1ccccc1)Nc1ccncc1 | 1.26% | 10.5% | 6.49% | -0.508% | -4.58% | -8.28% | 13.5% | 3.87% | 2.13% | 10.4% | -2.65%
